Bioassay records from PubChem BioAssay.
This is a sample that favours compounds with a hit; in the whole collection about 19% have one here.
DT40 TDP1 CPT: growth inhibition of DT40 Tdp1-/-;hTDP1 cells with camptothecin (screen for TDP1 inhibitors); chicken DT40 Tdp1-/-;hTDP1 cells + 20 nM CPT, ATP luminescence, 48 h; Potency, µM (highest dose often 46.2 µM), inactives show at the top dose activity change, negative = growth inhibition, most hits filed as inhibitors; 420,000 compounds, 12% hits; also: potency is read from the fitted curve at half-maximal effect; nearly all actives have a fitted effect of over 55% in size
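Cell growth measured by CellTiter-Glo luminescence after a minimum 48 h, 37 C compound exposure with 20 nM CPT in Tdp1-knockout DT40 cells stably expressing hTDP1, seeded 400/well; qHTS titration format.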
HT1080-NT tox: kills 2HG-producing HT-1080-NT fibrosarcoma cells. HT-1080-NT fibrosarcoma viability, CellTiter-Glo ATP luminescence, 48 h. AID 686970. 360,000 compounds, 1.6% hits. Potency, µM (series often up to 46.1 µM), inactives show at the highest dose activity, negative = less viability, usual class: cytotoxic;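 also: NT is the 2HG producing partner of a matched IDH1 knockdown line; potency is read from the fitted curve at half-maximal effect; 0% = DMSO-treated cells and -100% = media-only wells without cells; nearly all actives have a fitted effect of over 55% in size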
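Viability of the 2HG-overproducing fibrosarcoma line after 48 hours of compound exposure at 37 degrees C was determined by luminescence with CellTiter-Glo, and concentration-effect curves were then fitted and categorized.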
uPA surface inh: blocks generation of uPA at the cell surface; cell surface uPA generation assay, qHTS; 330,000 compounds, 0.31% hits; Potency, µM (series often up to 38.3 µM), inactives show top-dose activity change, negative = inhibition, most hits filed as inhibitors; active = well fitted inhibition curve with a large enough effect; inconclusive = small, poorly fitted or top-dose-only effect; inactive = no such curve, though single readings can be large or run the other way; tested in mouse RAW 264.7 cells; also: potency is read from the fitted curve at half-maximal effect; nearly all actives have a fitted effect of over 55% in size
DT40 TDP1 no CPT: qHTS for Inhibitors of human tyrosyl-DNA phosphodiesterase 1 (TDP1): qHTS in cells in absence of CPT | DT40 Tdp1-/- hTDP1 cells, no CPT, ATP luminescence, 48 h | Potency, µM (doses to about 46.2 µM), for the others: at the top dose activity change, negative = growth inhibition, usual class: inhibitors | 420,000 compounds, 15% hits | AID 686978, 2013; also: potency is read from the fitted curve at half-maximal effect; nearly all actives have a fitted effect of over 55% in size
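Chicken DT40 Tdp1-/- cells stably complemented with human TDP1 were seeded at 400 cells/well with DMSO in place of 20 nM camptothecin. After compound pinning, cells grew at least 48 hr at 37 °C; viability read by CellTiter-Glo luminescence.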
HT1080 IDH1KD tx: kills HT-1080 cells with IDH1 knockdown; HT-1080 IDH1 knockdown viability, ATP luminescence, 48 h; Potency, µM (highest dose often 46.1 µM), for the others: at the top dose activity, negative = toxicity, most hits filed as cytotoxic; 360,000 compounds, 2% hits; AID 686971;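 also: potency is read from the fitted curve at half-maximal effect; 0% = DMSO wells and -100% = cell-free medium wells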
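Cytotoxicity counter-line: IDH1KD HT-1080, 48 h, CellTiter-Glo. Curves classed by r2, magnitude and activity.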
IL-1B inflam inh: inhibitors of inflammasome signaling (IL-1 beta secretion). THP-1 LPS/ATP IL-1B secretion, AlphaLISA, 16 h; active compounds read low. activity change, % at 57.5 µM. 360,000 compounds, 4.7% hits; in the data active = activity change below about -50%; inconclusive = mostly about -30% to -49%
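Secreted IL-1B measured by AlphaLISA bead assay after 16 h compound exposure of THP-1 cells; compounds (final up to 57.5 uM) added 1 h before LPS (250 ng/mL) and ATP (1.25 mM) stimulation; lower signal means less secretion.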
Numbers without * were called inactive; u = inconclusive; x = not tested or not shown. Unless noted, calls follow the shape of the dose curve; as a rule, active = well fitted curve in the direction sought with a large enough effect; inconclusive = small, poorly fitted or top-dose-only effect, or another doubt; inactive = no such curve, though single readings can be large; an effect the other way counts as inactive or inconclusive. Unless noted, % is scaled to controls: 0 for no effect and ±100 for the full control effect.

SMILES	DT40 TDP1 CPT	HT1080-NT tox	uPA surface inh	DT40 TDP1 no CPT	HT1080 IDH1KD tx	IL-1B inflam inh
COc1ccccc1-n1c(-c2ccccc2)nc2ccccc2c1=O	16µM*	-10%	5%	u	-15%	12
[N-]=[N+]=NCc1cn2cccnc2n1	12%	0%	-4%	-7%	13%	4
CC(=O)O[C@H]1C[C@H](O[C@H]2[C@@H](O)C[C@H](O[C@H]3[C@@H](O)C[C@H](OC4CC[C@@]5(C)[C@H](CC[C@@H]6[C@@H]5CC[C@]5(C)[C@@H](C7=CC(=O)OC7)CC[C@]65O)C4)O[C@@H]3C)O[C@@H]2C)O[C@H](C)[C@H]1O[C@@H]1O[C@H](CO)[C@@H](O)[C@H](O)[C@H]1O (stereo not given in full)	0.34µM*	x	x	0.3µM*	x	x
CCN(CC)C(=O)N[C@@H]1C=C2c3cccc4[nH]cc(c34)C[C@@H]2N(C)C1	21µM*	x	x	9.4µM*	x	x
CC(C)(C)NCC(O)c1cc(Cl)c(N)c(C(F)(F)F)c1 (stereo not given)	14%	x	x	-16%	x	x
Cc1ccc2c(c1)Oc1ccccc1N=C2	-19%	1%	x	u	-1%	12
CC(=NCCO)c1c(O)n(C)c(=O)n(C)c1=O	-8%	8%	9%	-1%	14%	14
CN1CCN(/N=C/c2c(O)n(Cc3ccc(F)cc3)c(=O)[nH]c2=O)CC1	15%	9%	-3%	10%	8%	31
C=CCn1c(=O)c(C(=O)NCc2ccccc2)c(O)c2ccccc21	u	-11%	2%	u	-9%	16
CCCOC(=O)c1c(C)oc2c1cc(NS(=O)(=O)c1ccc(OCC)cc1)c1ccccc12	1.5µM*	x	x	1µM*	x	x
COc1cc(C(=S)N2CCOCC2)cc(OC)c1OC(=O)Cc1ccccc1	-12%	6%	-3%	-2%	12%	43
c1ccc(C(OCCN2CCN(c3ncccn3)CC2)c2ccccc2)cc1	u	3%	-4%	u	-3%	-76*
Cc1ccc2c(c1)C1CN(C)CCC1N2C(=O)c1cn(-c2ccccc2)nc1-c1ccccc1 (stereo not given)	u	x	u	16µM*	21µM*	u
CN(C)N=O	17%	4%	9%	-7%	3%	11
O=Cc1cn(Cc2ccc(Br)cc2)c2ccccc12	-10%	-15%	-5%	-26%	-12%	-13
Nc1ncnc2c1ncn2[C@@H]1O[C@H](COP(=O)(O)CP(=O)(O)O)[C@@H](O)[C@H]1O	4.1µM*	u	u	u	-20%	-1
COc1ccc(C(CNC(=O)c2cc(S(=O)(=O)N3CCCCC3)ccc2C)N2CCCC2)cc1 (stereo not given)	u	-1%	2%	u	0%	-8
COc1ccc(Cl)cc1C(=O)C1CCCN(Cc2cnc(C)s2)C1 (stereo not given)	-26%	-4%	-2%	u	-11%	-2
CCN(CC)N=O	-8%	-8%	15%	16%	16%	-97*
CCOP(=O)(OCC)c1nc(-c2ccc(Br)cc2)oc1N1CCCCC1	10µM*	11%	-7%	8.2µM*	10%	-14
COC(=O)CC1(CC(=O)OC)C(=O)N(c2ccccc2)C(=O)N(c2ccccc2)C1=O	13%	3%	2%	-26%	0%	16
Cc1cc(Br)c(NC(=O)CN2CC=C(c3ccccc3)CC2)c(Br)c1	1%	-7%	2%	u	-5%	-28
C=CCN1CCC2(C)c3cc(O)ccc3C[C@H]1[C@H]2C	1%	x	x	-16%	x	x
COc1ccc(C2=NCC(=O)N(CC(=O)NCc3ccco3)c3sc4c(c32)CCCC4)cc1OC	u	0%	6%	u	0%	-56*
CC1(C)NC(=S)C(C)(C)N1N=O	8%	1%	3%	-2%	1%	0
SMILES	DT40 TDP1 CPT	HT1080-NT tox	uPA surface inh	DT40 TDP1 no CPT	HT1080 IDH1KD tx	IL-1B inflam inh
CCCCCCn1c(=O)c(C(=O)Nc2cccc(C)n2)c(O)c2ccccc21	3.7µM*	4%	1%	3.7µM*	1%	36
O=c1c2ccccc2nc(-c2ccccc2)n1-c1ccccc1O	u	-17%	2%	u	-18%	45
COc1ccccc1-n1c(O)c(/C=C2\C=Nc3ccccc32)c(=O)[nH]c1=O	u	-7%	10%	u	-6%	0
COc1ccc(-c2nnc3sc(C4CCCCC4)nn23)cc1OC	18µM*	1%	-4%	15µM*	11%	u
Fc1ccccc1CSc1ncnc2c1ncn2C1CCCO1 (stereo not given)	-30%	-25%	-9%	u	u	9
C/C(=N\N=C(N)N)c1ccccc1	u	-2%	-1%	18µM*	-21%	x
O=C1NC(=O)C(Sc2ccccc2[N+](=O)[O-])C(=O)N1	u	8%	6%	u	3%	-9
CC(=O)c1cccc(OCC(O)CN2CC=C(c3ccccc3)CC2)c1 (stereo not given)	u	-1%	3%	16µM*	17%	-2
CC(N)Cc1cn(Cc2ccccc2)c2ccccc12 (stereo not given)	u	u	-4%	21µM*	u	-90*
Cc1ccccc1-n1c(-c2ccco2)nc2ccccc2c1=O	12µM*	-12%	11%	9.2µM*	-16%	-17
CN(C)C(=O)O/N=C(\N)COc1ccc(C(C)(C)C)cc1	21µM*	12µM*	u	u	21µM*	-23
O=C1NC(=S)NC(=O)C1=Cc1ccc(OCC(=O)N2CCCC2)cc1	-14%	12%	7%	19%	-3%	18
O=C1NC(=O)N(Cc2ccccc2Cl)C(=O)/C1=C/c1cccs1	6.5µM*	-5%	u	4.6µM*	-12%	u
O=C1C(=O)c2ccccc2-c2ccccc21	0.52µM*	0.92µM*	u	0.58µM*	1.2µM*	-108*
